Assay [1] has as its target MAP kinase-activated protein kinase 2 (Homo sapiens) (UniProt P49137). The following applies: at 10 µM.
For assay [2], the target named is MAP kinase-activated protein kinase 3 (Homo sapiens) (UniProt Q16644). The following applies: at 10 µM.
Assay [3] addresses Serine/threonine-protein kinase MARK1 (Homo sapiens) (UniProt Q9P0L2). The following applies: at 1 µM.
Assay [4] shares this target. The following applies: at 10 µM.
Assay [5] deals with Dual specificity mitogen-activated protein kinase kinase 1 (Homo sapiens) (UniProt Q02750). The note with it: at 1 µM.
Assay [6] has the same target. The following applies: at 10 µM.
Assay [7] has as its target Maternal embryonic leucine zipper kinase (Homo sapiens) (UniProt Q14680). The following applies: at 1 µM.
Assay [8] shares this target. The note with it: at 10 µM.
For assay [9], the target named is Misshapen-like kinase 1 (Homo sapiens) (UniProt Q8N4C8). The note with it: at 1 µM.
Assay [10] has the same target. The following applies: at 10 µM.
For assay [11], the target named is T1, Dual specificity mitogen-activated protein kinase kinase 6 (Homo sapiens) (UniProt P52564).
T1 sequence (whole entry): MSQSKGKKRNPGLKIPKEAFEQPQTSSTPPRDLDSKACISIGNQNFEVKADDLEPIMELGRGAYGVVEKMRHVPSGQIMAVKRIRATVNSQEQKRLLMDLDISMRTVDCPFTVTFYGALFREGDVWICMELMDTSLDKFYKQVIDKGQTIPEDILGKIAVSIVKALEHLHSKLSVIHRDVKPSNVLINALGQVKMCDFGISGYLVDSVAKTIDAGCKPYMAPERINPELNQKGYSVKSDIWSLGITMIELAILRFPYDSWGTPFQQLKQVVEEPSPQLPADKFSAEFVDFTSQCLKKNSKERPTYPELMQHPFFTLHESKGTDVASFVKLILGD
The following applies: at 1 µM.

Assay [12] has as its target T1, Dual specificity mitogen-activated protein kinase kinase 6 (Homo sapiens). The note with it: at 10 µM.
Assay [13] concerns the target T2, Dual specificity mitogen-activated protein kinase kinase 7 (Homo sapiens) (UniProt O14733).
T2 sequence (whole entry): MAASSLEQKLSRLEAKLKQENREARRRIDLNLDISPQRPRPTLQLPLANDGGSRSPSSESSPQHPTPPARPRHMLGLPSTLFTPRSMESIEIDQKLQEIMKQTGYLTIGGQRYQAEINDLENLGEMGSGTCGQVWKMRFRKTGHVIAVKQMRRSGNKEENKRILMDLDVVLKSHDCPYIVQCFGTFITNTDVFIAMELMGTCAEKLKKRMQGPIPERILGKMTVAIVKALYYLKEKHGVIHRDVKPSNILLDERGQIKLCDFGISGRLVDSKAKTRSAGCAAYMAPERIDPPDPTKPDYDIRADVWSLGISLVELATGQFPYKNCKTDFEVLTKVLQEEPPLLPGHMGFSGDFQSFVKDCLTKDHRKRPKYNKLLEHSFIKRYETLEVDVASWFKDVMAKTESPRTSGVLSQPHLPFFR
The following applies: at 1 µM.

In assay [14] the target is T2, Dual specificity mitogen-activated protein kinase kinase 7 (Homo sapiens). The following applies: at 10 µM.
The target in assay [15] is Myosin light chain kinase, smooth muscle (Homo sapiens) (UniProt Q15746). The following applies: at 1 µM.
Assay [16] shares this target. The following applies: at 10 µM.
In assay [17] the target is Mitogen-activated protein kinase kinase kinase 9 (Homo sapiens) (UniProt P80192). The note with it: at 1 µM.
For assay [18] the target is unchanged. The following applies: at 10 µM.
Assay [19] concerns the target Serine/threonine-protein kinase MRCK alpha (Homo sapiens) (UniProt Q5VT25). The following applies: at 1 µM.
For assay [20] the target is unchanged. The following applies: at 10 µM.

Chain of Maternal embryonic leucine zipper kinase (Homo sapiens) (Q14680 whole entry, looked up): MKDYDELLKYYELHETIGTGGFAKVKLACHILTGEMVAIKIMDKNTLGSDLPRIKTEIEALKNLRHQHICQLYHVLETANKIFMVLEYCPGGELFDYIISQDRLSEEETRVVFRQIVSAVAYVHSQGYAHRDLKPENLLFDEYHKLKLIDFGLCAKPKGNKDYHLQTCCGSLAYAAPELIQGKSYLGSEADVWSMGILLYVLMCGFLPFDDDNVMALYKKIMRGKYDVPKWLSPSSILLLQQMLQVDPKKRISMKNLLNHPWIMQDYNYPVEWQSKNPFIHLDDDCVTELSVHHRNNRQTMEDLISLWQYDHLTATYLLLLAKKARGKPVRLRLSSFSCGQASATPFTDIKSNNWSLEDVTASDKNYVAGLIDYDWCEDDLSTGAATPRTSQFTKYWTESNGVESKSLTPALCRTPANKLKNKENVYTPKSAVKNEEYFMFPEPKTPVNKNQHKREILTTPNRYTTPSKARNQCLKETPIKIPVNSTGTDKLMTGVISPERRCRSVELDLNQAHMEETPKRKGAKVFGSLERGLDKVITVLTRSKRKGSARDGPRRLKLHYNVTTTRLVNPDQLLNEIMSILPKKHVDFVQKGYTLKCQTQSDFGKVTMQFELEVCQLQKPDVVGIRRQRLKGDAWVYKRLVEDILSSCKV
Chain of Mitogen-activated protein kinase kinase kinase 9 (Homo sapiens) (P80192 whole entry, looked up): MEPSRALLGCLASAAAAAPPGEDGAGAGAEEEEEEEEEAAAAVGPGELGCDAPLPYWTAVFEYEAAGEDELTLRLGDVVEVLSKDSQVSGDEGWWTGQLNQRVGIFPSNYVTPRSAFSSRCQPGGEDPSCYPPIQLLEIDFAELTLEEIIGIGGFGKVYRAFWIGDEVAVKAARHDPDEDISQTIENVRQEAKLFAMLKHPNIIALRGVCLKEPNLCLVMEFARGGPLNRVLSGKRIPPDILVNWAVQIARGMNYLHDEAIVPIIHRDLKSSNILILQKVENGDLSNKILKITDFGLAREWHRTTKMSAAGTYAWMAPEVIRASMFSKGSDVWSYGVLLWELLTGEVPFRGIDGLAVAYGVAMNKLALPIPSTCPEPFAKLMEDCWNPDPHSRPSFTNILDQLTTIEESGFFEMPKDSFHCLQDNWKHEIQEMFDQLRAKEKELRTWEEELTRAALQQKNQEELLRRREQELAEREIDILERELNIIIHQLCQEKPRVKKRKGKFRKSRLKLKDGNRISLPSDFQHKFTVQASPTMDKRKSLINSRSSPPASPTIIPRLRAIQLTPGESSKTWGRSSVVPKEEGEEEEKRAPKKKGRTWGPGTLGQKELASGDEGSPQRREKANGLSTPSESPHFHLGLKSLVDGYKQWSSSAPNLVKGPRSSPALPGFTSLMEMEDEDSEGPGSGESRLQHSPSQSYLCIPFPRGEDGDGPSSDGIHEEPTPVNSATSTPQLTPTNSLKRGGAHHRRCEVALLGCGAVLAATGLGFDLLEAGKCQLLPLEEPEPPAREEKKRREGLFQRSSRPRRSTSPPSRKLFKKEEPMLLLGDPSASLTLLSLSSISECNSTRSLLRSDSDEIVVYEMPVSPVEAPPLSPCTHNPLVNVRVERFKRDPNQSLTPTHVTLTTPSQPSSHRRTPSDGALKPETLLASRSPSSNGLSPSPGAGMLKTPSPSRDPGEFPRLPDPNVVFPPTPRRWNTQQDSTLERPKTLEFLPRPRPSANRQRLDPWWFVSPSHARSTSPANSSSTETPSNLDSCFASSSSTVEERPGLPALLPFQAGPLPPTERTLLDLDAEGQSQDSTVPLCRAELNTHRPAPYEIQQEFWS
Chain of MAP kinase-activated protein kinase 2 (Homo sapiens) (P49137 whole entry, looked up): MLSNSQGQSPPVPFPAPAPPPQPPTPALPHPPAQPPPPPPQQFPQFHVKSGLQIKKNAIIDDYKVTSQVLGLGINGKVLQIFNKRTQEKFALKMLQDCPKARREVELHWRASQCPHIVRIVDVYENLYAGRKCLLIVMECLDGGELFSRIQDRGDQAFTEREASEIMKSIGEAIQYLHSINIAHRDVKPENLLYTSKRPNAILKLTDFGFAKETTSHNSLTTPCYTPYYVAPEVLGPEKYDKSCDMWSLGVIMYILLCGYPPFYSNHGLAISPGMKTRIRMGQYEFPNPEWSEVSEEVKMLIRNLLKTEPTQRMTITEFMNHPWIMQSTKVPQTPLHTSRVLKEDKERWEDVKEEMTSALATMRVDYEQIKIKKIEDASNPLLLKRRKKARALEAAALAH
Chain of Serine/threonine-protein kinase MARK1 (Homo sapiens) (Q9P0L2 whole entry, looked up): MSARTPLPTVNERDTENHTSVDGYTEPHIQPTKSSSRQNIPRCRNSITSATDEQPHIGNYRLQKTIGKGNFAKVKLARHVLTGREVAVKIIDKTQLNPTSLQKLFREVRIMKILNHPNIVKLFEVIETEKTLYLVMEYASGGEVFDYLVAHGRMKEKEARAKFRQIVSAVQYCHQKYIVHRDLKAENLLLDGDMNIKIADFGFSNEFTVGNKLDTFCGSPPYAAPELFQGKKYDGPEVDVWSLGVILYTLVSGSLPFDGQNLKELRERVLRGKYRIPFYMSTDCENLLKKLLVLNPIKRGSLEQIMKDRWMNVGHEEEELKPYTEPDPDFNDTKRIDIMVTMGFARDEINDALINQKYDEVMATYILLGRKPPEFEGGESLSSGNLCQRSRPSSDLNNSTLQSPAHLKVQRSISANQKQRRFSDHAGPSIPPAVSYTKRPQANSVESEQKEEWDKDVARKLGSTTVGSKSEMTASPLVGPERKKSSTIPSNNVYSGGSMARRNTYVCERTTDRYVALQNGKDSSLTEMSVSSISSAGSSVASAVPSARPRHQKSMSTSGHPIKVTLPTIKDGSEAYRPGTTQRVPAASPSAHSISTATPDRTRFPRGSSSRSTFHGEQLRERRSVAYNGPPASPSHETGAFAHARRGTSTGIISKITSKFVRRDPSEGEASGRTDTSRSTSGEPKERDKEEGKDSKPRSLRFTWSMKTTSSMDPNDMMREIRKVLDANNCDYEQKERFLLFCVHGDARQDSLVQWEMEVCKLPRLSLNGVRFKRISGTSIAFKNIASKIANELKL
Chain of MAP kinase-activated protein kinase 3 (Homo sapiens) (Q16644 whole entry, looked up): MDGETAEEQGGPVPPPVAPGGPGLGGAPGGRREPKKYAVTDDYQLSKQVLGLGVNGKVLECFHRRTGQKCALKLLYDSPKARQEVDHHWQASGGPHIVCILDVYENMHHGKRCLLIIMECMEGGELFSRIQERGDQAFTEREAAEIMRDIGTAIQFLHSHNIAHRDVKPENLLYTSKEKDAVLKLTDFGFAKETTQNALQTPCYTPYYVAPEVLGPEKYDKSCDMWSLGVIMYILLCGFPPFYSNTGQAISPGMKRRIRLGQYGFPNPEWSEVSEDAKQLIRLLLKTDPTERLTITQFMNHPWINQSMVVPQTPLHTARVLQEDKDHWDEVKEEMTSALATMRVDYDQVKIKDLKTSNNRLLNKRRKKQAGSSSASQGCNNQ
Chain of Misshapen-like kinase 1 (Homo sapiens) (Q8N4C8 whole entry, looked up): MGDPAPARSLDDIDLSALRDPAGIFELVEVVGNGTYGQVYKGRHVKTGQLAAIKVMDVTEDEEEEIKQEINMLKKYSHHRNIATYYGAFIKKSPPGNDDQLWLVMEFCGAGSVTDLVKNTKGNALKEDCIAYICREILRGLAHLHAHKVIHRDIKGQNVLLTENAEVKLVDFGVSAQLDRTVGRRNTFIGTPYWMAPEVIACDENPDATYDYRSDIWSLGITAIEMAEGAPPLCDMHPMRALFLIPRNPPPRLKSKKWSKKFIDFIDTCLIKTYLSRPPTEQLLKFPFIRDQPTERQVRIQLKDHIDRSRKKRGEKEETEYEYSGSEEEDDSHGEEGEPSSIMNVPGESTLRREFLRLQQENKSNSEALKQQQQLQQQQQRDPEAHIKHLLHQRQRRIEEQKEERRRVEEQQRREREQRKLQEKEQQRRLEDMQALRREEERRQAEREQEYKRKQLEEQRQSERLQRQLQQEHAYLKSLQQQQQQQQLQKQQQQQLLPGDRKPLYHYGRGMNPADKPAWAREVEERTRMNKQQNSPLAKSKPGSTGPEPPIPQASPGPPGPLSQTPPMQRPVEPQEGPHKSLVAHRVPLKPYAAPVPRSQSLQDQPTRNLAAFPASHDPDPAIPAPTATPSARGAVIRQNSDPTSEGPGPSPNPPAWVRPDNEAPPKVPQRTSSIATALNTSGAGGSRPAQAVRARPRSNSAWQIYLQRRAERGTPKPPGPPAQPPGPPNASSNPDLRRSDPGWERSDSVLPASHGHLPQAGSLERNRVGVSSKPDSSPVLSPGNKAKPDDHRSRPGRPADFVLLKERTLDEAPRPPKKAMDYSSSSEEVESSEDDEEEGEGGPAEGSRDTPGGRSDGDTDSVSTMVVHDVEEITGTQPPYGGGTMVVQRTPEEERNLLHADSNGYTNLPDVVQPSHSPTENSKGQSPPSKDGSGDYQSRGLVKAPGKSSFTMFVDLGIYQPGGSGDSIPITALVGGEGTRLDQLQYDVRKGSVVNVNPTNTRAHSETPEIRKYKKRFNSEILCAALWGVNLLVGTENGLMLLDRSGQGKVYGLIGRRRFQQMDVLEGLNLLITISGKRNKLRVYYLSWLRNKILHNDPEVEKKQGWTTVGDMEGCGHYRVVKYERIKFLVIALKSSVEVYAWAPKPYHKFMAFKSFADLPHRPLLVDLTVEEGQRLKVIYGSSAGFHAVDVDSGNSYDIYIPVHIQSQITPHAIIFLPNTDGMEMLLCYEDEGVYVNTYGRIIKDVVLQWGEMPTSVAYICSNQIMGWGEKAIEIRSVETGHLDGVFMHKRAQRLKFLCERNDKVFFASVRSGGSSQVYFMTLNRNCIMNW
Chain of Dual specificity mitogen-activated protein kinase kinase 1 (Homo sapiens) (Q02750 whole entry): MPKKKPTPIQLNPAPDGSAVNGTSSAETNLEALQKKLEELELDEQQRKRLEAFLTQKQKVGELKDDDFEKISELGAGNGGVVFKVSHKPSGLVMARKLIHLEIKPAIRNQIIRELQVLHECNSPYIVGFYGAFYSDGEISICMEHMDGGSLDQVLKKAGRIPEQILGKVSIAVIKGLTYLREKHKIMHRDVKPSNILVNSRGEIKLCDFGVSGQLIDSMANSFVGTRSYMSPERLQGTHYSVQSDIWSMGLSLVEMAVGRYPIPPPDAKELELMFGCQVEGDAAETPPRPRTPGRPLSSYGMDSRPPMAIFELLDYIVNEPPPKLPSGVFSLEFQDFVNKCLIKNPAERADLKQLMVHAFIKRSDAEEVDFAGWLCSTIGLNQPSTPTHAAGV

Consider `CNc1cc2c(Nc3cccc(Br)c3)ncnc2cn1`, for which the residual activity came out at 112% in [1]; 99% in assay [2]; 88% in assay [3]; 73% in assay [4]; 84% in assay [5]; 53% in [6]. Moreover, the residual activity amounted to 109% in assay [7]; 112% in [8]; 92% in assay [9]; 87% in assay [10]; 72% in [11]; 79% in assay [12]. Besides, the residual activity in assay [13] stood at 100%; in [14], 93%; in assay [15] it was 55%; in assay [16] it was 49%; in [17], 68%; in [18], 53%. The residual activity in assay [19] was 98%; in assay [20], 101%.

`Oc1ccc(Nc2nc(-c3ccc(Cl)cc3)cs2)cc1`: the residual activity turned out to be 71% in [1]; 116% in [2]; 104% in assay [3]; 93% in [4]; 106% in assay [5]; 112% in assay [6]. Also, the residual activity in [7] amounted to 114%; in assay [8], 100%; in assay [9] it was 104%; in assay [10], 83%; in [11], 82%; in assay [12] it was 52%. Besides, the residual activity was 91% in [13]; 93% in assay [14]; 118% in assay [15]; 56% in assay [16]; 92% in assay [17]; 36% in assay [18]. Besides, the residual activity stood at 118% in [19] and 135% in assay [20].

For the compound `Cc1ccc(S(=O)(=O)/C=C/C#N)cc1`, the residual activity in [1] stood at 74%; in assay [2], 85%; in assay [3] it was 90%; in assay [4] it was 89%; in [5] it was 105%; in [6], 95%. For the same compound, the residual activity was 96% in assay [7]; 100% in assay [8]; 111% in assay [9]; 104% in [10]; 124% in assay [11]; 94% in assay [12]. In addition, the residual activity in assay [13] amounted to 93%; in [14], 77%; in assay [15], 95%; in assay [16], 85%; in [17], 97%; in [18], 97%. In addition, the residual activity was 86% in assay [19] and 95% in assay [20].

Regarding `CCOc1cc2ncnc(Nc3cccc(Br)c3)c2cc1OCC`, the residual activity in [1] came to 72%; in [2], 82%; in assay [3], 82%; in [4] it was 69%; in assay [5], 117%; in assay [6], 50%. The residual activity in [7] was found to be 91%; in [8], 62%; in [9], 88%; in assay [10] it was 50%; in [11] it was 81%; in assay [12] it was 44%. Besides, the residual activity worked out at 91% in [13]; 72% in assay [14]; 69% in [15]; 41% in [16]; 72% in assay [17]; 26% in assay [18]. The residual activity in [19] turned out to be 88%; in [20], 99%.

Take `Ic1cccc(CSc2nnc(-c3ccncc3)o2)c1`: the residual activity in assay [1] is 67%; in assay [2], 82%; in assay [3], 4%; in assay [4] it was 5%; in assay [5], 69%; in [6], 77%. Besides, the residual activity in [7] was 24%; in assay [8] it was 13%; in assay [9], 98%; in assay [10] it was 95%; in assay [11], 100%; in [12], 77%. In addition, the residual activity in assay [13] was found to be 70%; in [14], 94%; in [15] it was 84%; in [16] it was 68%; in assay [17], 90%; in assay [18], 88%. Also, the residual activity in assay [19] was found to be 123%; in [20], 87%.

In the case of `O=C(Nc1cccc(Nc2nccc(Nc3cccc(C(F)(F)F)c3)n2)c1)C1CC1`, the residual activity in assay [1] stood at 100%; in [2], 107%; in assay [3], 93%; in [4], 50%; in [5] it was 106%; in assay [6] it was 77%. In addition, the residual activity was determined as 61% in [7]; 63% in [8]; 87% in assay [9]; 59% in assay [10]; 76% in assay [11]; 51% in assay [12]. Further, the residual activity in assay [13] was 85%; in assay [14], 87%; in [15], 54%; in assay [16], 66%; in assay [17] it was 82%; in assay [18], 29%. For the same compound, the values for the residual activity in assay [19] and in assay [20] were 117% and 130%, respectively.

Regarding `CC[n+]1c(/C=C/N(C)c2ccccc2)n(-c2ccccc2)c2ccc(-c3nc4ccccc4s3)cc21`, the residual activity is 63% in assay [1]; 86% in [2]; 108% in [3]; 111% in assay [4]; 138% in [5]; 95% in [6]. Further, the residual activity in [7] was found to be 91%; in assay [8] it was 46%; in assay [9], 102%; in assay [10], 84%; in assay [11] it was 80%; in assay [12] it was 133%. Further, the residual activity in assay [13] came to 108%; in assay [14] it was 107%; in assay [15], 80%; in assay [16], 34%; in [17] it was 105%; in assay [18] it was 103%. For the same compound, the residual activity in [19] was 99%; in assay [20], 122%.

Regarding `O=c1cc(-c2cccc3c2Sc2ccccc2S3)oc(N2CCOCC2)c1`, the residual activity in [1] is 85%; in assay [2], 79%; in assay [3], 104%; in assay [4], 96%; in [5], 111%; in assay [6], 104%. The residual activity amounted to 93% in assay [7]; 90% in [8]; 111% in assay [9]; 100% in [10]; 113% in [11]; 78% in assay [12]. Besides, the residual activity was found to be 106% in [13]; 82% in assay [14]; 114% in [15]; 69% in assay [16]; 103% in assay [17]; 96% in [18]. In addition, the figures for the residual activity in assay [19] and in assay [20] were 110% and 112%, respectively.

`COc1cccc(-c2cc(=O)c3ccccc3o2)c1N`: the residual activity in assay [1] was determined as 78%; in assay [2], 97%; in assay [3], 87%; in assay [4], 85%; in assay [5], 103%; in assay [6] it was 111%. Besides, the residual activity was determined as 109% in assay [7]; 113% in [8]; 98% in [9]; 96% in assay [10]; 138% in [11]; 77% in [12]. Moreover, the residual activity in assay [13] came to 106%; in assay [14], 84%; in assay [15], 107%; in assay [16], 77%; in [17], 111%; in assay [18], 96%. Further, the residual activity came to 118% in [19] and 96% in [20].

Take `O=C1Nc2ccccc2/C1=C1/Nc2ccccc2/C1=N\OCCC(O)CO` (stereo not given): the residual activity in assay [1] is 61%; in assay [2], 80%; in assay [3] it was 40%; in [4] it was 8%; in assay [5], 26%; in [6] it was 21%. Further, the residual activity stood at 7% in [7]; 5% in assay [8]; 44% in [9]; 17% in assay [10]; 51% in [11]; 7% in [12]. In addition, the residual activity in assay [13] is 54%; in assay [14], 5%; in [15], 26%; in [16] it was 20%; in assay [17] it was 2%; in assay [18], 2%. The residual activity in assay [19] came out at 111%; in [20] it was 107%.

Regarding `COc1cc2ncnc(Nc3ccc(Oc4ccccc4)cc3)c2cc1OC`, the residual activity in assay [1] is 108%; in assay [2], 127%; in assay [3], 83%; in [4], 81%; in assay [5] it was 89%; in assay [6], 38%. For the same compound, the residual activity turned out to be 76% in assay [7]; 129% in assay [8]; 99% in assay [9]; 89% in assay [10]; 79% in assay [11]; 83% in assay [12]. Also, the residual activity turned out to be 87% in [13]; 81% in [14]; 72% in assay [15]; 91% in assay [16]; 18% in assay [17]; 4% in assay [18]. In addition, the residual activity was determined as 103% in assay [19] and 134% in assay [20].

On to `Oc1n[nH]c2nnc(-c3c(-c4ccccc4)nn4ccccc34)cc12`, for which the residual activity in assay [1] was 90%; in assay [2], 86%; in [3] it was 75%; in [4], 76%; in assay [5], 104%; in assay [6], 109%. Further, the residual activity in assay [7] was determined as 53%; in [8], 36%; in [9], 105%; in [10] it was 92%; in [11], 126%; in [12], 89%. Also, the residual activity was found to be 95% in [13]; 101% in assay [14]; 84% in [15]; 52% in assay [16]; 89% in assay [17]; 48% in assay [18]. For the same compound, the residual activity in assay [19] came out at 94%; in [20], 79%.

Regarding `Oc1ccc(-c2nc(-c3ccc(F)cc3)c(-c3ccncc3)[nH]2)cc1`, the residual activity was found to be 105% in assay [1]; 102% in [2]; 95% in [3]; 97% in [4]; 90% in [5]; 104% in [6]. Further, the residual activity in [7] was 92%; in assay [8], 46%; in assay [9], 91%; in assay [10], 49%; in [11] it was 12%; in [12], -1%. Besides, the residual activity in [13] amounted to 80%; in assay [14] it was 57%; in assay [15], 111%; in assay [16], 80%; in [17], 54%; in assay [18], 12%. Moreover, the residual activity in assay [19] is 116%; in assay [20] it was 103%.

The values above are taken from ChEMBL document CHEMBL2218924, “A broad activity screen in support of a chemogenomic map for kinase signalling research and drug discovery” (Biochem J, 2013).
